IL1B secr inh = qHTS for Inhibitors of Inflammasome Signaling: IL-1-beta AlphaLISA Primary Screen; THP-1 LPS/ATP IL-1B secretion, AlphaLISA, 16 h; stronger effect = lower value; activity change, % at 57.5 µM; actives 4.7% (n = 360,000); in the data active = activity change below about -50%; inconclusive = mostly about -30% to -49%
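Secreted IL-1B measured by AlphaLISA bead assay after 16 h compound exposure of THP-1 cells; compounds (final up to 57.5 uM) added 1 h before LPS (250 ng/mL) and ATP (1.25 mM) stimulation; lower signal means less secretion.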
HT1080 IDH1KD tx = qHTS for induction of synthetic lethality in tumor cells producing 2HG: qHTS for the HT-1080-IDH1KD cell line | HT-1080 IDH1 knockdown viability, ATP luminescence, 48 h | AID 686971, 2013 | Potency, µM (doses to about 46.1 µM), for inactives: at the top dose activity, negative = toxicity, usual class: cytotoxic | actives 2% (n = 360,000);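 also: potency is read from the fitted curve at half-maximal effect; 0% = DMSO wells and -100% = cell-free medium wells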
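HT-1080-IDH1KD cells (IDH1 knocked down), 750/well in RPMI with 5% FBS, treated with compound 48 h at 37 degrees C. Viability by CellTiter-Glo luminescence, normalised to DMSO and no-cell wells; concentration-response curves classed.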
TDP1 cell noCPT = qHTS for Inhibitors of human tyrosyl-DNA phosphodiesterase 1 (TDP1): qHTS in cells in absence of CPT | Potency, µM (doses to about 46.2 µM), for inactives: top-dose activity change, negative = growth inhibition, most hits filed as inhibitors | DT40 Tdp1-/- hTDP1 cells, no CPT, ATP luminescence, 48 h | actives 15% (n = 420,000) | AID 686978, 2013; also: potency is read from the fitted curve at half-maximal effect; nearly all actives have a fitted effect of over 55% in size
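No-CPT arm: Tdp1-/-;hTDP1 DT40 cells (400/well) plus compounds, incubated ≥48 hr at 37 °C. Readout CellTiter-Glo luminescence.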
ELG1 repair inh = qHTS screen for small molecules that inhibit ELG1-dependent DNA repair in human embryonic kidney (HEK293T) cells expressing luciferase-tagged ELG1; HEK293T ELG1-luciferase reporter, luminescence, 16 h; DNA damage induced by 5-fluorouridine; Potency, µM (top dose mostly 46.1 µM), inactives show top-dose activity change, negative = inhibition, hits mostly inhibitors; actives 2.3% (n = 330,000); AID 504467, 2011; also: potency is read from the fitted curve at half-maximal effect; nearly all actives have a fitted effect of over 55% in size
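Cells (2,000 per well) received 5-fluorouridine plus test compound or DMSO and were incubated 16 hr at 37 °C, 5% CO2. Luciferase activity was read by luminescence 30 min after ONE-Glo addition; signal suppression marked inhibition of damage-induced ELG1 function.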
DT40 TDP1 CPT = qHTS for Inhibitors of human tyrosyl-DNA phosphodiesterase 1 (TDP1): qHTS in cells in presence of CPT | Potency, µM (highest dose often 46.2 µM), without a hit: at the top dose activity change, negative = growth inhibition, hits mostly inhibitors | chicken DT40 Tdp1-/-;hTDP1 cells + 20 nM CPT, ATP luminescence, 48 h | actives 12% (n = 420,000); also: potency is read from the fitted curve at half-maximal effect; nearly all actives have a fitted effect of over 55% in size
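Cell growth measured by CellTiter-Glo luminescence after a minimum 48 h, 37 C compound exposure with 20 nM CPT in Tdp1-knockout DT40 cells stably expressing hTDP1, seeded 400/well; qHTS titration format.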
HT1080-NT tox = qHTS for induction of synthetic lethality in tumor cells producing 2HG: qHTS for the HT-1080-NT fibrosarcoma cell line | HT-1080-NT fibrosarcoma viability, CellTiter-Glo ATP luminescence, 48 h | actives 1.6% (n = 360,000) | AID 686970, 2013 | Potency, µM (titrated, usually from 46.1 µM), without a hit: top-dose activity, negative = less viability, actives largely listed as cytotoxic;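 also: NT is the 2HG producing partner of a matched IDH1 knockdown line; potency is read from the fitted curve at half-maximal effect; 0% = DMSO-treated cells and -100% = media-only wells without cells; nearly all actives have a fitted effect of over 55% in size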
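Read-out is CellTiter-Glo luminescence after 10 minutes at room temperature, following 48 hours' compound treatment of HT-1080-NT cells (750 cells/well, RPMI, 5% FBS, 37 degrees C).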
An asterisk follows results filed as active; ? = inconclusive; / = no result given. An excerpt weighted towards active compounds, which were near 19% of everything screened. Unless noted, calls follow the shape of the dose curve; as a rule, active = well fitted curve in the direction sought with a large enough effect; inconclusive = small, poorly fitted or top-dose-only effect, or another doubt; inactive = no such curve, though single readings can be large; an effect the other way counts as inactive or inconclusive. Unless noted, % is scaled to controls: 0 for no effect and ±100 for the full control effect.

SMILES	IL1B secr inh	HT1080 IDH1KD tx	TDP1 cell noCPT	ELG1 repair inh	DT40 TDP1 CPT	HT1080-NT tox
CC1=C(C(=O)OC2CCCC2)C(c2c(F)cccc2Cl)CC(=O)N1 (stereo not drawn)	/	/	14.6µM*	/	?	/
COc1ccc2[nH]cc(CCNC(=O)/C=C/[C@H]3O[C@@H](n4cnc5c(NC(=O)c6ccccc6)ncnc54)[C@H](O)[C@@H]3O)c2c1	?	23.0%	10.9%	/	1.0%	24.5%
OC(CN1CCN(c2ccccc2Cl)CC1)c1ccccc1 (stereo not drawn)	7.9	?	-15.1%	-24.2%	-2.7%	16.4µM*
CC1(C)C(=O)C=C[C@]2(C)C1CC(=O)[C@]1(C)C2CC[C@@]2(C)C(c3ccoc3)OC(=O)C3O[C@@]321 (stereo partly drawn)	/	/	?	/	-8.4%	/
O=C(Cn1c(=O)oc2cc(S(=O)(=O)N3CCCC3)ccc21)Nc1ccccc1Br	-1.0	-0.7%	-20.9%	-18.5%	?	13.3%
Cn1ncc([N+](=O)[O-])c1C(=O)Nc1ccccc1C#N	5.7	-19.8%	10.6%	/	3.0%	-6.8%
O=C(OCc1nc2ccc(Cl)cc2n1CCO)c1ccccc1	19.6	10.7%	-27.1%	13.1%	-5.5%	0.6%
CCCCOc1ccc(C(O)(CCN2CCOCC2)c2ccccc2)cc1 (stereo not drawn)	1.9	0.0%	?	-1.1%	?	1.1%
COc1cc(OC)cc(C(=O)Nc2cccc(NC(=O)c3ccccc3)c2)c1	-2.8	-2.1%	?	16.4µM*	2.9%	-20.4%
COc1ccc(-c2nc3ccc(C)cn3c2Cc2ccccc2)cc1OC	?	?	23.1µM*	/	18.4µM*	?
CCN(CC)c1ccc(/C=C/C(=O)c2cccnc2)cc1	6.4	-7.9%	20.6µM*	23.1µM*	?	15.0%
CC1(C)C=Cc2c(c3c(c4c(=O)c(-c5ccc(O)cc5)coc24)OC(C)(C)CC3)O1	?	?	25.9µM*	?	18.4µM*	11.7%
CCCc1[nH]n(-c2ccc(F)cc2)c(=O)c1C=Nc1cccc(F)c1	26.1	14.6µM*	6.51µM*	-19.8%	6.51µM*	7.31µM*
COc1ccc(CCNC(=O)CCc2c(C)nc3c4c(C)cc(C)nc4nn3c2C)cc1OC	/	/	16.4µM*	/	?	/
CCCN1CCC(=O)N([C@H](CSc2ccc(C)cc2)CC(C)C)CC1	-19.1	-1.9%	16.4µM*	?	20.6µM*	9.9%
Cc1cccc(NC(=O)NCCOCCn2c(=O)oc3ccccc32)c1C	/	/	-27.0%	/	?	/
CC(=O)c1c(C)[nH]c(C(=O)Nc2cccc(C(F)(F)F)c2)c1C	-73.4*	?	20.6µM*	?	?	?

Compound activity (PubChem BioAssay)
